Conditions in all cases: mRNA level, 48 h; actives raise or lower the signal
Read-out in experiment [1]: Insulin Like Growth Factor 1 (IGF1), IGF1 (gene 3479)
As to the kind of experiment: LTEA_HepaRG_IGF1: Life Technologies and Expression Analysis (LTEA) Assay for Insulin Like Growth Factor 1 (IGF1) using HepaRG (AID 2283506). The procedure, abridged: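 Endpoint: IGF1 mRNA change by qRT-PCR, housekeeping-normalized, fitted bidirectionally relative to 0.5% DMSO vehicle. Human HepaRG cells were treated 48 h in serum-free induction medium, eight half-log concentrations topping at 100 uM.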

Read-out in experiment [2]: Intercellular Adhesion Molecule 1 (ICAM1), ICAM1 (gene 3383)
As to the kind of experiment: LTEA_HepaRG_ICAM1: Life Technologies and Expression Analysis (LTEA) Assay for Intercellular Adhesion Molecule 1 (ICAM1) using HepaRG (AID 2283507). The procedure, abridged: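 Readout is qRT-PCR mRNA level, normalized to three housekeeping genes and fitted bidirectionally against 0.5% DMSO vehicle. Human HepaRG cultures received compound for 48 h, top concentration 100 uM with half-log dilutions.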

Read-out in experiment [3]: Insulin-like growth factor-binding protein 1 (IGFBP1), IGFBP1 (gene 3484)
In words: LTEA_HepaRG_IGFBP1: Life Technologies and Expression Analysis (LTEA) Assay for Insulin-like growth factor-binding protein 1 (IGFBP1) using HepaRG (AID 2283508). The procedure, abridged: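 Thawed HepaRG cells are plated for 48 h, switched to serum-free induction medium, then dosed in duplicate for another 48 h (100 uM top, half-log steps). Lysates in RLT go to qRT-PCR, and gain or loss of signal is fitted relative to vehicle.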

Read-out in experiment [4]: Interleukin 6 (IL6), IL6 (gene 3569)
In words: LTEA_HepaRG_IL6: Life Technologies and Expression Analysis (LTEA) Assay for Interleukin 6 (IL6) using HepaRG (AID 2283509). The procedure, abridged: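 Changes in IL6 mRNA, up or down relative to 0.5% DMSO controls, were derived from concentration-response curves in human HepaRG cells treated for 48 h at up to 100 uM, with ACTB, GAPDH and POLR2A as normalizers.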

Read-out in experiment [5]: Interleukin 6 Receptor (IL6R), IL6R (gene 3570)
In words: LTEA_HepaRG_IL6R: Life Technologies and Expression Analysis (LTEA) Assay for Interleukin 6 Receptor (IL6R) using HepaRG (AID 2283510). The procedure, abridged:
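In this HepaRG screen, test chemicals act on cells for 48 h at up to 100 uM (eight half-log points, duplicate wells). IL6R expression is quantified by qRT-PCR after normalization to ACTB, GAPDH and POLR2A, with DMSO as baseline.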

Read-out in experiment [6]: Potassium channel subfamily K member 1 (KCNK1), KCNK1 (gene 3775)
As to the kind of experiment: LTEA_HepaRG_KCNK1: Life Technologies and Expression Analysis (LTEA) Assay for Potassium channel subfamily K member 1 (KCNK1) using HepaRG (AID 2283511). The procedure, abridged: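 Human HepaRG cultures receive test chemicals for 48 h in 0.5% DMSO, top concentration 100 uM with half-log dilutions. Induction or suppression of KCNK1 mRNA relative to DMSO is derived by bidirectional fitting of qRT-PCR data.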

Read-out in experiment [7]: Keratin 19 (KRT19), KRT19 (gene 3880)
As to the kind of experiment: LTEA_HepaRG_KRT19: Life Technologies and Expression Analysis (LTEA) Assay for Keratin 19 (KRT19) using HepaRG (AID 2283512). The procedure, abridged:
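KRT19 transcript levels, measured by Fluidigm qRT-PCR against three housekeeping genes, are fitted for gain or loss of signal relative to DMSO. Human HepaRG cells receive test chemicals (top 100 uM, half-log steps, 0.5% DMSO) for 48 hours.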

Read-out in experiment [8]: JUN Transcription Factor, JUN (gene 3725)
As to the kind of experiment: LTEA_HepaRG_JUN: Life Technologies and Expression Analysis (LTEA) Assay for JUN Transcription Factor using HepaRG (AID 2283513). The procedure, abridged: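 Gene-expression endpoint: JUN mRNA (qRT-PCR, normalized to three reference genes) in HepaRG cultures treated 48 h with chemicals, duplicate wells, 100 uM maximum with half-log dilutions; bidirectional fitting relative to 0.5% DMSO.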

Read-out in experiment [9]: Lipase C (LIPC), LIPC (gene 3990)
As to the kind of experiment: LTEA_HepaRG_LIPC: Life Technologies and Expression Analysis (LTEA) Assay for Lipase C (LIPC) using HepaRG (AID 2283514). The procedure, abridged:
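In this multiplexed gene-expression screen, human HepaRG cultures received test chemicals for 48 h across eight concentrations with 100 uM highest, in duplicate. Values reflect LIPC mRNA induction or suppression versus DMSO vehicle, from normalized qRT-PCR.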

Read-out in experiment [10]: Lipoprotein lipase (LPL), LPL (gene 4023)
As to the kind of experiment: LTEA_HepaRG_LPL: Life Technologies and Expression Analysis (LTEA) Assay for Lipoprotein lipase (LPL) using HepaRG (AID 2283515). The procedure, abridged: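 Concentration-response testing used half-log steps from 100 uM in 0.5% DMSO on human HepaRG cells, 48 h, duplicate wells. Phenobarbital 1 mM served as induction control; LPL mRNA was normalized to ACTB, GAPDH, POLR2A.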

Read-out in experiment [11]: MicroRNA 122 (MIR122), gene 406906
In words: LTEA_HepaRG_MIR122: Life Technologies and Expression Analysis (LTEA) Assay for MicroRNA 122 (MIR122) using HepaRG (AID 2283516). Further: the transcript read is the microRNA miR-122. The procedure, abridged:
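Changes in transcript abundance, up or down relative to 0.5% DMSO vehicle, were scored after 48 h chemical treatment of HepaRG cells (maximum 100 uM). Quantification used TaqMan qRT-PCR normalized to housekeeping genes.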

Read-out in experiment [12]: matrix metalloproteinase-10 (MMP10), MMP10 (gene 4319)
As to the kind of experiment: LTEA_HepaRG_MMP10: Life Technologies and Expression Analysis (LTEA) Assay for matrix metalloproteinase-10 (MMP10) using HepaRG (AID 2283517). The procedure, abridged: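 In differentiated HepaRG cultures kept in 0.5% DMSO, test chemicals act for 48 h over an eight-point range with a top dose of 100 uM. Expression is then quantified by TaqMan RT-PCR against ACTB, GAPDH and POLR2A.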

Read-out in the next experiment: MYC, MYC (gene 4609)
In words: LTEA_HepaRG_MYC: Life Technologies and Expression Analysis (LTEA) Assay for MYC using HepaRG (AID 2283518). The procedure, abridged:
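HepaRG, ~100,000 cells/well, collagen I; 48 h plating; serum-free induction medium; 48 h dosing, duplicate, 100 uM top, half-log, 0.5% DMSO; total RNA → qRT-PCR MYC; gain/loss fit vs DMSO.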

Read-out in experiment [13]: Paternally Expressed 10 (PEG10), PEG10 (gene 23089)
In words: LTEA_HepaRG_PEG10: Life Technologies and Expression Analysis (LTEA) Assay for Paternally Expressed 10 (PEG10) using HepaRG (AID 2283520).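 On AC50: PEG10 transcript by qRT-PCR normalised to ACTB GAPDH and POLR2A.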 The procedure, abridged: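 After 48 h exposure of differentiated HepaRG cells (0.5% DMSO vehicle, eight concentrations up to 100 uM, duplicates), PEG10 mRNA was measured by TaqMan qRT-PCR. Values were normalised to endogenous control genes and analysed bidirectionally against vehicle.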

Read-out in experiment [14]: Nuclear factor NF-kappa-B p105 subunit (Homo sapiens) (UniProt P19838)
In words: LTEA_HepaRG_NFKB1: Life Technologies and Expression Analysis (LTEA) Assay for Nuclear Factor Kappa B Subunit 1 (NFKB1) using HepaRG (AID 2283521).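 Further: differentiated human HepaRG liver cells in serum-free induction medium; TaqMan qRT-PCR transcript normalised to ACTB GAPDH and POLR2A housekeeping genes.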 The procedure, abridged: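 HepaRG, 48 h exposure; 8-pt half-log series from 100 uM in 0.5% DMSO; duplicates. Readout: NFKB1 mRNA by qRT-PCR (Fluidigm arrays), housekeeping-normalized. Gain/loss fit vs DMSO baseline.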

Read-out in experiment [15]: Protein phosphatase 2A (PPP2R4), PTPA (gene 5524)
As to the kind of experiment: LTEA_HepaRG_PPP2R4: Life Technologies and Expression Analysis (LTEA) Assay for Protein phosphatase 2A (PPP2R4) using HepaRG (AID 2283522). The procedure, abridged:
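Using HepaRG cultures maintained in 0.5% DMSO, chemicals are tested 48 h at up to 100 uM in duplicate. Induction or suppression of PPP2R4 mRNA, measured by qRT-PCR, is fitted bidirectionally against the vehicle baseline.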

Read-out in experiment [16]: Phosphatase and tensin (PTEN), PTEN (gene 5728)
In words: LTEA_HepaRG_PTEN: Life Technologies and Expression Analysis (LTEA) Assay for Phosphatase and tensin (PTEN) using HepaRG (AID 2283523). The procedure, abridged:
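Expression of PTEN is quantified in the human liver line HepaRG following two days of dosing (top concentration 100 uM, half-log dilutions, 0.5% DMSO). Values derive from bidirectional curve fitting relative to DMSO controls.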

Read-out in experiment [17]: solute carrier (SLC22A1), SLC22A1 (gene 6580)
As to the kind of experiment: LTEA_HepaRG_SLC22A1: Life Technologies and Expression Analysis (LTEA) Assay for solute carrier (SLC22A1) using HepaRG (AID 2283524). The procedure, abridged:
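Transcript induction or suppression of SLC22A1 in human HepaRG cultures is scored after 48 h chemical treatment, with DMSO (0.5%) as baseline for bidirectional fitting. Concentrations span eight half-log points topping at 100 uM.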

Read-out in experiment [18]: Pyruvate Dehydrogenase Kinase 4 (PDK4), PDK4 (gene 5166)
As to the kind of experiment: LTEA_HepaRG_PDK4: Life Technologies and Expression Analysis (LTEA) Assay for Pyruvate Dehydrogenase Kinase 4 (PDK4) using HepaRG (AID 2283525). The procedure, abridged: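 Eight-point, half-log concentration series (max 100 uM, 0.5% DMSO) applied to differentiated HepaRG cells for 48 h in duplicate. Endpoint: PDK4 mRNA induction or repression by qRT-PCR against DMSO baseline.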

Read-out in experiment [19]: matrix metalloproteinase-3 (MMP3), MMP3 (gene 4314)
In words: LTEA_HepaRG_MMP3: Life Technologies and Expression Analysis (LTEA) Assay for matrix metalloproteinase-3 (MMP3) using HepaRG (AID 2283519). The procedure, abridged: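 Human liver HepaRG cultures received chemicals (top concentration 100 uM, 0.5% DMSO) for 48 h in duplicate. MMP3 mRNA induction or loss was then assessed via TaqMan qRT-PCR with housekeeping-gene normalisation.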

The structures appear in SMILES notation. The source made the active and inactive calls. How the source made its calls: active means hit-call score of the fitted dose curve at least 0.9, where 1 is the maximum; inactive means score below 0.9.

Sequence of Nuclear factor NF-kappa-B p105 subunit (Homo sapiens) (P19838 whole entry, looked up): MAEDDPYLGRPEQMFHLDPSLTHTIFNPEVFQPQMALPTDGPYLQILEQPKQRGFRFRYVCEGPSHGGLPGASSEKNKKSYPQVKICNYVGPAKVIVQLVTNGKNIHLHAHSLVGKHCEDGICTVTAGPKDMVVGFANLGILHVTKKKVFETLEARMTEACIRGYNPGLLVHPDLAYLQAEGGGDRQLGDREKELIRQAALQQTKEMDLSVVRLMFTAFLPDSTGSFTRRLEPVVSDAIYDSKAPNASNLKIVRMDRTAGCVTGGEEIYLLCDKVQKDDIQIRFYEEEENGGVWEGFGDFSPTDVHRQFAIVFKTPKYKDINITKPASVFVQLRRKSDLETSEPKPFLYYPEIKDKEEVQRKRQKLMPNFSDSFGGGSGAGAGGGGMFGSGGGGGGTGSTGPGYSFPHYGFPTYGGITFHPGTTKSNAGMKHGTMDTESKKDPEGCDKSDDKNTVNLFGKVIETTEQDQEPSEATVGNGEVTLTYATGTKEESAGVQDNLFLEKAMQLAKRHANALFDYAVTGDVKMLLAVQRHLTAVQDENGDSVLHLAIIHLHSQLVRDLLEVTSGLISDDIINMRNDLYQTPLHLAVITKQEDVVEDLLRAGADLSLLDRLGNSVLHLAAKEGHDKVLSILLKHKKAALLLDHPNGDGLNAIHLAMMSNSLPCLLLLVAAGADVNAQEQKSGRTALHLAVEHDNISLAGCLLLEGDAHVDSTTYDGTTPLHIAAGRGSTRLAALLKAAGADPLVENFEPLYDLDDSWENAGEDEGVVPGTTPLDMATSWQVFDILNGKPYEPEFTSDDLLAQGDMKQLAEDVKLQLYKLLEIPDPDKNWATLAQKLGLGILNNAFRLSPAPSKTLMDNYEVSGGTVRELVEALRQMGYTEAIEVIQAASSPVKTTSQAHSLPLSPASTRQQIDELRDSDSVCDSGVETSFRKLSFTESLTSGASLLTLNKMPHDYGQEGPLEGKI

As for `CC(C)(O)c1coc(S(=O)(=O)NC(=O)Nc2c3c(cc4c2CCC4)CCC3)c1`, the outcome in experiment [1], in experiment [2], in [3], in [4], in experiment [5] and in [6] was inactive. Besides, the outcome in experiment [7], in experiment [8], in experiment [9], in [10], in experiment [11] and in [12] was inactive. Also, the outcome was “inactive” with MYC, MYC (gene 4609); “inactive” in [14]; “inactive” in experiment [15]; “inactive” in experiment [16]; “inactive” in [17]; “inactive” in experiment [18]. In addition, the AC50 in experiment [13] is 50 µM (active).

Turning to `CC(C)CCO`, the outcome in experiment [1], in [2], in experiment [3], in [4], in experiment [5] and in experiment [6] was inactive. Also, the outcome in experiment [7] was “inactive”; in [9], “inactive”; in [10], “inactive”; in experiment [11] it was “inactive”; in [12] it was “inactive”; with MYC, MYC (gene 4609) it was “inactive”. For the same compound, the call in [19], in experiment [13], in [14], in [15], in experiment [16] and in experiment [17] was inactive. Further, in [18], the compound was called inactive.

For `Cc1c(-c2cccnc2)c2ccccc2n1CCCCC(=O)O`, the outcome in [1], in experiment [2], in experiment [3], in [4], in experiment [5] and in [6] was inactive. Further, the outcome was “inactive” in experiment [7]; “inactive” in experiment [9]; “inactive” in experiment [10]; “inactive” in [11]; “inactive” in experiment [12]; “inactive” with MYC, MYC (gene 4609). For the same compound, the call in [13], in experiment [14], in experiment [15] and in [16] was inactive.

For `COC(=O)CC(=O)OC`, the call in experiment [1], in experiment [2], in experiment [3], in experiment [4], in [5] and in [6] was inactive. Moreover, the outcome in experiment [7] was “inactive”; in [9] it was “inactive”; in [10] it was “inactive”; in experiment [11], “inactive”; in experiment [12], “inactive”; with MYC, MYC (gene 4609) it was “inactive”. Further, the outcome in [19], in [15], in experiment [16] and in experiment [17] was inactive. Besides, in experiment [13], the AC50 is 50 µM (active).

One may read the AC50 as the concentration at which the activity in the assay is half-maximal.

Source of the values: PubChem BioAssay (EPA / NIEHS).
